Our source for the growth values is PubChem BioAssay (NCI).

The panel holds about 83,000 compounds, 20% with a hit somewhere; the sample as a whole holds those more often.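 The test compound was applied at a single concentration to cells in 96-well plates for 48 hours, and percent growth was recorded.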 Active and inactive are the calls of the source. How the source made its calls: active means growth percent below 10; inactive means the rest.

This assay relates to MOLT-4 leukemia. As to the kind of experiment: NCI-60 one-dose screen, 48 h (100 = growth as untreated, 0 = no growth, -100 = all killed). The conditions noted are these: 10 µM unless noted.
Regarding `FC(F)(F)c1cc(-c2nnc3n2N=C(N2CCCC2)CS3)cc(C(F)(F)F)c1`, the growth is 90.5% (inactive). On to `Clc1ccc(C2=NN(c3ccc(Cl)cc3)C(c3cccc(Nc4ccnc5cc(Cl)ccc45)c3)C2)cc1` (stereo not drawn), for which the growth is 56.7% (inactive). With `C=CCN(/C=C/CN(CC=C)CC=C)CC=C`, the growth is 96.4% (inactive). Turning to `Cc1ccc(S(=O)(=O)NCCN2c3nc4ccccc4cc3Sc3cc4ccccc4nc32)cc1`, the growth was 108% (inactive).

With `O=C(CNC(=O)c1cccc2ccccc12)Nc1ccccc1Oc1cccc(O)c1`, the growth is 11.9% [5 µM] (inactive). The figure for `COc1ccc2c(=O)c(OC)c(-c3cc(OC)c(OC)c(OC)c3)oc2c1` is 99.6% (inactive); for `COc1cnc2c(c1)C(=O)c1c-2n(CCCN2CCC(O)CC2)c(=O)c2cc(F)ccc12` it is -19.2% (active). For `O=C(/C=C/c1c(-c2ccccc2)[nH]c2ccccc12)S(=O)(=O)c1ccccc1`, the growth is 20.4% (inactive). Consider `O=C(Nc1nc2c(C(F)(F)F)cccc2s1)c1cc(Cl)ccc1O`, for which the growth is -8.05% (active). For the compound `CCN(CC)CCOCC[C@H]1CC[C@H]2[C@@H]3[C@H](C)Cc4cc(OS(N)(=O)=O)ccc4[C@H]3CC[C@]12C`, the growth is -52.2% (active). Turning to `COc1cnc2c(c1)C(=O)c1c-2n(CCCN2CCCC2)c(=O)c2cc(F)ccc12`, the growth was -19.5% (active). The value for `COc1ccc(-n2cnc3cc(C(=O)N4CCCCC4)ccc32)cc1` was 98% (inactive); that for `COc1cc(-c2n[nH]nc2-c2ccccn2)cc(OC)c1OC` was 96.6% (inactive); that for `COc1cc(C2=NN(C=O)C(c3cccc(Nc4ccnc5cc(Cl)ccc45)c3)C2)cc(OC)c1OC` (stereo not drawn) was 27.9% (inactive). The value for `Cc1sc2nc(NCc3ccccc3)[nH]c(=O)c2c1C` was 44% (inactive).

As for `CC(=O)N1N=C(c2ccc(Nc3nc(NCCO)nc(NCCO)n3)cc2)CC1c1ccc(Cl)cc1` (stereo not drawn), the growth is 116% (inactive). For the compound `COc1ccc(N2CCN(CC(=O)N3CCN(c4nnc(-c5ccc(Cl)cc5)c(-c5ccc(Cl)cc5)n4)CC3)CC2)cc1`, the growth is -21.2% (active). Regarding `COc1ccc(Oc2ccccc2NC(=O)CNC(=O)c2cccc3ccccc23)cc1`, the growth was 17.1% [5 µM] (inactive). Turning to `COc1cccc(N2CCN(CC(=O)N3CCN(c4nnc(-c5ccc(Cl)cc5)c(-c5ccc(Cl)cc5)n4)CC3)CC2)c1`, the growth was 28.4% (inactive). The value for `CC(=O)N1N=C(c2ccc3c(c2)OCO3)CC1c1c(C)nn(-c2ccccc2)c1N(C)Cc1ccccc1` (stereo not drawn) was 41.9% (inactive); that for `COc1ccc(C(=O)/C=C/c2cccc(Nc3ccnc4cc(Cl)ccc34)c2)cc1` was 42.3% (inactive); that for `COc1cc(C2CC(C3C(=O)N(C)C(=O)N(C)C3=O)=NN2c2cc(Cl)cc(Cl)c2)cc(OC)c1OC` (stereo not drawn) was 88.9% (inactive). The figure for `O=C1NC(=O)/C(=C\c2ccco2)S1` is 111% (inactive). As for `COc1ccc2nc(-c3ccc(Cl)cc3)cc(-c3nnc(SCC(=O)Nc4ccc(C(C)=O)cc4)n3-c3ccccc3)c2c1`, the growth was 83% (inactive).

Take `O=C(CNC(=O)c1cccc2ccccc12)Nc1ccccc1Cc1ccccc1`: the growth was 19.2% [5 µM] (inactive). As to `Nc1ncnc2c1CN(Cc1ccccc1)CC2`, the growth is 102% (inactive). Take `CCOC(=O)c1sc(NC(=O)COc2cccc(/C=C3\Cc4ccc(Cl)cc4C3=O)c2)nc1C`: the growth was 105% (inactive). With `COC(=O)[C@H](CCCCNC(=O)OCc1ccccc1)NC(=O)[C@@H](NC(=O)Nc1cc(C(F)(F)F)cc(C(F)(F)F)c1)C(C)C`, the growth was -7.72% [100 µM] (active). With `CCN(CC)c1ccc(C(=C2C=CC(=[N+](CC)Cc3cccc(S(=O)(=O)O)c3)C=C2)c2ccc(N(CC)Cc3cccc(S(=O)(=O)O)c3)cc2)cc1`, the growth is 48% (inactive). As for `O=C(CNC(=O)c1cccc2ccccc12)Nc1ccccc1Oc1ccc(O)cc1`, the growth is 19.6% [5 µM] (inactive).

Turning to `CN1C(=O)C(C2=NN(C=O)C(c3ccc(F)cc3)C2)C(=O)N(C)C1=O` (stereo not drawn), the growth was 93.8% (inactive).

For `O=CN1N=C(c2ccc(Nc3ccnc4cc(Cl)ccc34)cc2)CC1c1ccc(Cl)cc1` (stereo not drawn), the growth is 7.23% (active). As to `COc1cccc(-c2nc3cc(NC(=O)c4ccc(Cl)c(C#N)c4)ccc3o2)c1`, the growth was 78.4% (inactive).
